Experimental data: PubChem BioAssay
Activity calls are given as the source filed them. Unless noted, no rule for the calls is given here.

Assays:
[1] = system: Wnt5a (protein binding on small-molecule microarray); assay: small molecules binding Wnt5a protein – biophysical, small-molecule microarray, 635/667 nm fluorescence, primary screen (AID 1142); settings: 635 nm fluorescence, higher = more signal;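 also: fluorescence read at 667 nm with signal to noise per printed feature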
[2] = ATP-based viability of Huh7 replicon cells – cell-based, CellTiter-Glo luminescence, basal, 48 h, cytotoxicity control for HCV replication inhibitor project, primary screen (AID 1143); settings: higher = more signal, called active from +8 up or from −8 down;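 also: Huh7 hepatoma cells carrying a hepatitis C replication reporter with no stimulus; test concentration not given here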
[3] = Pseudomonas biofilm growth suppression – PAO1 strain, BacTiter-Glo luminescence, LB-PBS, primary screen (AID 1144); settings: P. aeruginosa PAO1 biofilm, 12 h, higher = more signal
[4] = basal CRE-LacZ reporter activity in PC12 – cell-based, unstimulated, primary screen (AID 1145); settings: no forskolin, luminescence, 4.5 h, higher = more signal, called active from +8 up or from −8 down
[5] = forskolin-driven CRE-LacZ activity in PC12 – cell-based, CRE-LacZ reporter, forskolin-stimulated, primary screen (AID 1146); settings: luminescence, 4.5 h, higher = more signal, called active from +8 up or from −8 down;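 also: PC12 cells with 6xCRE LacZ reporter stimulated by forskolin 10 µM; beta-galactosidase reporter signal reflecting CREB driven transcription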
[6] = target: Streptavidin (Streptomyces avidinii) (UniProt P22629); assay: compounds binding control protein streptavidin – biophysical, small-molecule microarray, 635/667 nm fluorescence, artefact control for SMM compound annotation, primary screen (AID 1147); settings: higher = more signal;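 also: signal reflects streptavidin binding to arrayed compounds as a control protein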
Sequence of Streptavidin (Streptomyces avidinii) (P22629 whole entry, looked up): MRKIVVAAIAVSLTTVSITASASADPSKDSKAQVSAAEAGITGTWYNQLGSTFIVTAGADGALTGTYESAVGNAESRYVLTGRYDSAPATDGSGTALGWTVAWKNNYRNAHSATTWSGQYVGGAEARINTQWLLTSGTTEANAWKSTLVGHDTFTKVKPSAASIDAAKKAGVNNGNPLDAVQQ

[7] = probe aInhba binding on compound microarray – biochemical, small-molecule microarray, 635/667 nm fluorescence, primary screen (AID 1148); settings: higher = more signal;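 also: score merges 667nm spot fluorescence with signal-to-noise for antibody binding to printed compounds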
[8] = target: Torsin-1A (Homo sapiens) (UniProt O14656); assay: TOR1A wild-type binding on microarray – cell lysate, small-molecule microarray, lysate, 635/667 nm, primary screen (AID 1149); settings: COS7 hTOR1A-WT lysate, 635 nm fluorescence, higher = more signal
Sequence of Torsin-1A (Homo sapiens) (O14656 whole entry, looked up): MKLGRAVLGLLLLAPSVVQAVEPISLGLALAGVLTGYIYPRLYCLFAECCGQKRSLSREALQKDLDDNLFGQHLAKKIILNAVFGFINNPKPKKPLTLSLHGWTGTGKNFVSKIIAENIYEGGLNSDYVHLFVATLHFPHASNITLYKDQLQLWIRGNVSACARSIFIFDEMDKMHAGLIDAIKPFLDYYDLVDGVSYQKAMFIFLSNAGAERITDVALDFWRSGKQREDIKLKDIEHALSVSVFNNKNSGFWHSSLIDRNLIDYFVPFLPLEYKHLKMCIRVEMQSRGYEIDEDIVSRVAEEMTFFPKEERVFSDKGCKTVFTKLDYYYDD

[9] = target: Torsin-1A (Homo sapiens) (UniProt O14656); assay: torsin A mutant lysate binding on microarrays – cell lysate, small-molecule microarray, COS7 lysate, 635/667 nm fluorescence, primary screen (AID 1150); settings: COS7 hTOR1A mutant lysate, 635 nm fluorescence, higher = more signal;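 also: score pools 667 nm emission and signal to noise measuring lysate protein binding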
[10] = system: Sonic hedgehog protein (Shh); assay: Sonic hedgehog microarray binding compounds – biochemical, small-molecule microarray, 635/667 nm fluorescence, primary screen (AID 1151); settings: 635 nm fluorescence, higher = more signal;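 also: Shh protein binding to compounds spotted on small-molecule microarray slides; score combines spot fluorescence intensity with signal-to-noise across triplicate slides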
[11] = optical density shifts of acrAB sulA E. coli – strain DRC41, OD650, 48 h, E. coli filamentation inducer project, primary screen (AID 1152); settings: higher = more signal, called active from +8 up or from −8 down;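 also: E. coli MC1000 strain DRC41 lacking acrAB efflux pump and sulA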
[12] = probe aLefty1 binding on compound microarray – biochemical, small-molecule microarray, 635/667 nm fluorescence, primary screen (AID 1153); settings: higher = more signal;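 also: score merges spot fluorescence with signal-to-noise ratio from the scanned slide images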
[13] = plasmodial surface anion channel blockers, osmotic lysis – cell-based, P. falciparum Indochina, OD700, 1 h, primary screen (AID 1154); settings: P. falciparum Indochina infected RBC osmotic lysis, higher = more signal, called active from +8 up or from −8 down
[14] = plasmodial surface anion channel blockers, osmotic lysis – cell-based, P. falciparum Indochina, OD700, 2 h, primary screen (AID 1155);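 also: lysis reports solute entry through the parasite surface anion channel PSAC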; settings: P. falciparum Indochina infected erythrocytes, higher = more signal, called active from +8 up or from −8 down
[15] = changes in parasitized red cell lysis, either direction – P. falciparum Indochina, OD700, 3 h, PSAC antagonist project, primary screen (AID 1156); settings: P. falciparum-infected erythrocytes, osmotic lysis, higher = more signal, called active from +8 up or from −8 down
[16] = plasmodial surface anion channel blockers, osmotic lysis – cell-based, P. falciparum Indochina, OD700, 18 h, primary screen (AID 1157); settings: P. falciparum Indochina infected erythrocytes, osmotic lysis OD700, 18 h; higher = more signal, called active from +8 up or from −8 down
[17] = S6 kinase pathway phospho-S6 level changes – cell-based, A549, cytoblot, luminescence, serum-stimulated, primary screen (AID 1158); settings: 5 h, higher = more signal;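 also: serum-stimulated A549 lung adenocarcinoma cells; signal is phosphorylated S6 detected by cytoblot immunostaining with HRP secondary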
[18] = target: NADPH oxidase 2 (Homo sapiens) (UniProt P04839); assay: compounds shifting NOX2 Amplex Red fluorescence – cell-based, HEK293-NOX2, PMA-stimulated, NOX inhibitor project, primary screen (AID 1159); settings: 45 min, higher = more signal, called active from +8 up or from −8 down; also: test concentration not given here
Sequence of NADPH oxidase 2 (Homo sapiens) (P04839 whole entry, looked up): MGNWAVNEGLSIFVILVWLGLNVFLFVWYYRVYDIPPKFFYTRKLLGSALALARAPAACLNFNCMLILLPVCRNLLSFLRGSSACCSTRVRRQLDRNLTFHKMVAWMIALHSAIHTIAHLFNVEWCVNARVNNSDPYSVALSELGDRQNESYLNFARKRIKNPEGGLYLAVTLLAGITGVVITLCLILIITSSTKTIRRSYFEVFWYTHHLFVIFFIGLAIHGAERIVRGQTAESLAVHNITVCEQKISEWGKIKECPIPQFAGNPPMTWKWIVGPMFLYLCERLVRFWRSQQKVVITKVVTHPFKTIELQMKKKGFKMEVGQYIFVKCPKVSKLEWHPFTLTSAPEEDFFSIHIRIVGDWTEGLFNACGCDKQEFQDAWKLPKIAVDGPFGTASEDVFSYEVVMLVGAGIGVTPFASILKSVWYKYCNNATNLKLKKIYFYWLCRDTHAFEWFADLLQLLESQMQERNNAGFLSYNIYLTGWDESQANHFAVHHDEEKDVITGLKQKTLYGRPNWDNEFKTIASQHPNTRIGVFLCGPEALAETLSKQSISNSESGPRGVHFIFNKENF

[19] = target: NADPH oxidase 4 (Homo sapiens) (UniProt Q9NPH5); assay: compounds shifting NOX4 Amplex Red fluorescence – cell-based, HEK293-NOX4, tetracycline-induced, NOX inhibitor project, primary screen (AID 1160); settings: HEK293-NOX4, Amplex Red H2O2 fluorescence, 45 min; higher = more signal, called active from +8 up or from −8 down
Sequence of NADPH oxidase 4 (Homo sapiens) (Q9NPH5 whole entry, looked up): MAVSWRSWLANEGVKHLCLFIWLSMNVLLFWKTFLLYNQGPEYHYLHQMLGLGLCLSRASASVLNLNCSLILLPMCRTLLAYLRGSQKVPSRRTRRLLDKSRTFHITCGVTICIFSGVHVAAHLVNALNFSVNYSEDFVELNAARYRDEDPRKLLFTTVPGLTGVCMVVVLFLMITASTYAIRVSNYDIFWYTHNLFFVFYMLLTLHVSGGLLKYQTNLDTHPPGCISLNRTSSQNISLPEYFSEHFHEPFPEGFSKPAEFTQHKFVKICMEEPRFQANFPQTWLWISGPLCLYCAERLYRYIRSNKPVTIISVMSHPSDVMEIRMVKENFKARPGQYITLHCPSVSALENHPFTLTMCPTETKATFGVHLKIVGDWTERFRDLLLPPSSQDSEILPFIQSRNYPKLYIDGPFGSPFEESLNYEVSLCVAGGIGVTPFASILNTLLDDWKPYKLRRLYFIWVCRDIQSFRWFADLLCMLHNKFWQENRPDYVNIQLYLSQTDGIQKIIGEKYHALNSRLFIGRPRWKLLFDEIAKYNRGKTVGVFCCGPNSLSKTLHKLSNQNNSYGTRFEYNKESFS

[20] = target: NADPH oxidase 5 (Homo sapiens) (UniProt Q96PH1); assay: compounds shifting NOX5 Amplex Red fluorescence – cell-based, HEK293-NOX5, NOX inhibitor project, primary screen (AID 1161); settings: HEK293-NOX5, ionomycin, 45 min, higher = more signal
Sequence of NADPH oxidase 5 (Homo sapiens) (Q96PH1 whole entry, looked up): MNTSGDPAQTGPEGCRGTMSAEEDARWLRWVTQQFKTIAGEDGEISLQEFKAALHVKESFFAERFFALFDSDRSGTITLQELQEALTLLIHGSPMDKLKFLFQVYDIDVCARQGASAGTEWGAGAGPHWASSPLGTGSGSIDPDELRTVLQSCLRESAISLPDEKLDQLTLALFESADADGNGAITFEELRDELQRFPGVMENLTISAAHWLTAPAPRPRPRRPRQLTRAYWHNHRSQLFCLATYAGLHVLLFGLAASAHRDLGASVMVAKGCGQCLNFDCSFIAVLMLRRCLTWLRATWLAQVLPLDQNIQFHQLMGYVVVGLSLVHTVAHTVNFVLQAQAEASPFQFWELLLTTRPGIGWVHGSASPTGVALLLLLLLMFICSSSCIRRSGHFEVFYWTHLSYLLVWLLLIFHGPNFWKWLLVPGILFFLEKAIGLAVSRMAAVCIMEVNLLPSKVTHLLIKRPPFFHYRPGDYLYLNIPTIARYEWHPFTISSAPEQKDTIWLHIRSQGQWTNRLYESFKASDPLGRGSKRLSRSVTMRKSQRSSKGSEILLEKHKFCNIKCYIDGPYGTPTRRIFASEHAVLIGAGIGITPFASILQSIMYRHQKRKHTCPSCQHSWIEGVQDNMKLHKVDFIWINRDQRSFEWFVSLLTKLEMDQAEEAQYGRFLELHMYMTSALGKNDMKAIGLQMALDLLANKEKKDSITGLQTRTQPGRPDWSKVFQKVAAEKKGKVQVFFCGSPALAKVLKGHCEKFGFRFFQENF

Compound: OCC1CC(c2ccccc2)=NO1 (stereo not given)
- composite z-score [1]: 0.111
- z-score [2]: 0.414 (inactive)
- z-score [3]: -0.0165 (inactive)
- z-score [4]: 0.312 (inactive)
- z-score [5]: -0.295 (inactive)
- composite z-score [6]: 2.47
- composite z-score [7]: -0.0405
- composite z-score [8]: 0.99
- composite z-score [9]: 0.322
- composite z-score [10]: 0.0003
- z-score [11]: 0.727 (inactive)
- composite z-score [12]: 0.0278
- z-score [13]: 5.51 (inactive)
- z-score [14]: 0.623 (inactive)
- z-score [15]: -0.182 (inactive)
- z-score [16]: 0.206 (inactive)
- z-score [17]: 0.137
- z-score [18]: -1.17 (inactive)
- z-score [19]: -0.137 (inactive)
- z-score [20]: 0.273

Compound: O[C@@H](Cc1ccccc1)[C@@H](/C=C/C1CC1)N(CC#Cc1ccccc1)Cc1cccc(Cl)c1
- composite z-score [1]: -0.501
- z-score [2]: -1.09 (inactive)
- z-score [3]: -0.94 (inactive)
- z-score [4]: 2.04 (inactive)
- z-score [5]: -0.295 (inactive)
- composite z-score [6]: -0.679
- composite z-score [7]: -0.302
- composite z-score [8]: -0.662
- composite z-score [9]: -0.976
- composite z-score [10]: -1.03
- z-score [11]: 1.96 (inactive)
- composite z-score [12]: 0.161
- z-score [13]: 1.49 (inactive)
- z-score [14]: 0.761 (inactive)
- z-score [15]: 0.124 (inactive)
- z-score [16]: 0.23 (inactive)
- z-score [17]: 0.715
- z-score [18]: 0.166 (inactive)
- z-score [19]: 0.727 (inactive)
- z-score [20]: -0.406

Compound: COc1ccc(NC(=O)O[C@H]2[C@H](OC(=O)Nc3ccccc3)[C@@H](OC(=O)Nc3ccccc3)[C@@H](OC)O[C@@H]2CO)cc1
- composite z-score [1]: 1.48
- z-score [2]: -4.91 (inactive)
- z-score [3]: -1.81 (inactive)
- z-score [4]: 0.895 (inactive)
- z-score [5]: -1.52 (inactive)
- composite z-score [6]: 0.0017
- composite z-score [7]: 0.0342
- composite z-score [8]: 0.66
- composite z-score [9]: 1.26
- composite z-score [10]: 1.17
- z-score [11]: -0.302 (inactive)
- composite z-score [12]: 0.113
- z-score [13]: 4.49 (inactive)
- z-score [14]: 0.463 (inactive)
- z-score [15]: 0.316 (inactive)
- z-score [16]: 0.373 (inactive)
- z-score [17]: 0.256
- z-score [18]: -7.53 (inactive)
- z-score [19]: -0.713 (inactive)
- z-score [20]: -2.43

Compound: CN(C)CCCNC(=O)[C@@H]1c2ccccc2C(=O)N(Cc2ccccc2Cl)[C@H]1c1ccc(CO)cc1
- composite z-score [1]: -0.12
- z-score [2]: -1.77 (inactive)
- z-score [3]: 0.388 (inactive)
- z-score [4]: -0.206 (inactive)
- z-score [5]: -0.343 (inactive)
- composite z-score [6]: -0.34
- composite z-score [7]: -0.182
- composite z-score [8]: 1.59
- composite z-score [9]: 0.798
- composite z-score [10]: -0.12
- z-score [11]: 0.681 (inactive)
- composite z-score [12]: 0.022
- z-score [13]: 3.77 (inactive)
- z-score [14]: 0.603 (inactive)
- z-score [15]: 1.68 (inactive)
- z-score [16]: 0.599 (inactive)
- z-score [17]: 0.517
- z-score [18]: 0.277 (inactive)
- z-score [19]: 0.691 (inactive)
- z-score [20]: -0.0877

Compound: C=CC[C@]1(C(=O)NCCN2CCOCC2)N=C(c2ccc(OCCCO)cc2)O[C@H]1c1ccccc1CN=[N+]=[N-]
- composite z-score [1]: 1.08
- z-score [2]: -0.933 (inactive)
- z-score [3]: 0.81 (inactive)
- z-score [4]: 2.01 (inactive)
- z-score [5]: -0.784 (inactive)
- composite z-score [6]: -0.422
- composite z-score [7]: -0.374
- composite z-score [8]: 1.39
- composite z-score [9]: 1.11
- composite z-score [10]: 0.284
- z-score [11]: 1.33 (inactive)
- composite z-score [12]: -0.264
- z-score [13]: 18.6 (active)
- z-score [14]: 1.83 (inactive)
- z-score [15]: 2.57 (inactive)
- z-score [16]: 0.79 (inactive)
- z-score [17]: 0.202
- z-score [18]: 2.07 (inactive)
- z-score [19]: 1.16 (inactive)
- z-score [20]: -0.426

Compound: O=C1NC(=O)C2C1C=CC(C(O)CCc1ccccc1)N2Nc1ccc(Cl)cc1Cl (stereo not given)
- composite z-score [1]: 0.564
- z-score [2]: -0.149 (inactive)
- z-score [3]: 0.0136 (inactive)
- z-score [4]: 0.243 (inactive)
- z-score [5]: 0.0662 (inactive)
- composite z-score [6]: 0.209
- composite z-score [7]: -0.0581
- composite z-score [8]: 0.689
- composite z-score [9]: 1.36
- composite z-score [10]: -0.625
- z-score [11]: -1.34 (inactive)
- composite z-score [12]: -0.0162
- z-score [13]: 2.28 (inactive)
- z-score [14]: 1.31 (inactive)
- z-score [15]: 0.0675 (inactive)
- z-score [16]: 1.05 (inactive)
- z-score [17]: -1.01
- z-score [18]: -0.22 (inactive)
- z-score [19]: -5.55 (inactive)
- z-score [20]: -0.709

Compound: CN(C)C(=O)[C@@]1(Cc2ccccc2CN=[N+]=[N-])N=C(c2ccc(OCCCO)cc2)O[C@H]1c1ccccc1CN=[N+]=[N-]
- composite z-score [1]: 0.507
- z-score [2]: -3.14 (inactive)
- z-score [3]: 0.427 (inactive)
- z-score [4]: 2.69 (inactive)
- z-score [5]: 0.517 (inactive)
- composite z-score [6]: 1.1
- composite z-score [7]: 0.575
- composite z-score [8]: 0.0276
- composite z-score [9]: 0.767
- composite z-score [10]: -0.304
- z-score [11]: -0.395 (inactive)
- composite z-score [12]: 0.315
- z-score [13]: 10.9 (active)
- z-score [14]: 1.46 (inactive)
- z-score [15]: 0.589 (inactive)
- z-score [16]: 0.515 (inactive)
- z-score [17]: 0.0709
- z-score [18]: -0.379 (inactive)
- z-score [19]: 1.43 (inactive)
- z-score [20]: 2.09

Compound: C=C(CCCC)/C(=C/C[C@@H](OC(=O)c1ccncc1)c1ccccc1OCCO)c1cnc2ccccc2c1
- composite z-score [1]: 0.944
- z-score [2]: -2.5 (inactive)
- z-score [3]: 0.207 (inactive)
- z-score [4]: 10.3 (active)
- z-score [5]: 0.689 (inactive)
- composite z-score [6]: 1.16
- composite z-score [7]: 0.11
- composite z-score [8]: 0.49
- composite z-score [9]: -0.239
- composite z-score [10]: 2.17
- z-score [11]: -0.209 (inactive)
- composite z-score [12]: 0.541
- z-score [13]: 20.2 (active)
- z-score [14]: 4.55 (inactive)
- z-score [15]: 1.58 (inactive)
- z-score [16]: 1.12 (inactive)
- z-score [17]: 0.759
- z-score [18]: -0.852 (inactive)
- z-score [19]: 0.474 (inactive)
- z-score [20]: -0.524
